TMEM16A act: TMEM16A chloride channel activators or potentiators, primary screen, cell-based, HTS; Anoctamin-1 (Mus musculus), Q8BHY3; B-score at 10 µM; HEK293 TMEM16A/YFP-H148Q/I152L, iodide quench fluorescence; hits give low values; 0.3% of 340,000 active;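 active = fluorescence-ratio B-score plate-corrected deviation score at least 3 library SD below zero, with starting fluorescence score within 5 deviations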;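 also: channel opened by trigger with iodide after compound preincubation; score built on the fluorescence ratio of max minus min over baseline; more negative score means more quench and so TMEM16A activation or potentiation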
Target sequence (Q8BHY3 whole entry, looked up): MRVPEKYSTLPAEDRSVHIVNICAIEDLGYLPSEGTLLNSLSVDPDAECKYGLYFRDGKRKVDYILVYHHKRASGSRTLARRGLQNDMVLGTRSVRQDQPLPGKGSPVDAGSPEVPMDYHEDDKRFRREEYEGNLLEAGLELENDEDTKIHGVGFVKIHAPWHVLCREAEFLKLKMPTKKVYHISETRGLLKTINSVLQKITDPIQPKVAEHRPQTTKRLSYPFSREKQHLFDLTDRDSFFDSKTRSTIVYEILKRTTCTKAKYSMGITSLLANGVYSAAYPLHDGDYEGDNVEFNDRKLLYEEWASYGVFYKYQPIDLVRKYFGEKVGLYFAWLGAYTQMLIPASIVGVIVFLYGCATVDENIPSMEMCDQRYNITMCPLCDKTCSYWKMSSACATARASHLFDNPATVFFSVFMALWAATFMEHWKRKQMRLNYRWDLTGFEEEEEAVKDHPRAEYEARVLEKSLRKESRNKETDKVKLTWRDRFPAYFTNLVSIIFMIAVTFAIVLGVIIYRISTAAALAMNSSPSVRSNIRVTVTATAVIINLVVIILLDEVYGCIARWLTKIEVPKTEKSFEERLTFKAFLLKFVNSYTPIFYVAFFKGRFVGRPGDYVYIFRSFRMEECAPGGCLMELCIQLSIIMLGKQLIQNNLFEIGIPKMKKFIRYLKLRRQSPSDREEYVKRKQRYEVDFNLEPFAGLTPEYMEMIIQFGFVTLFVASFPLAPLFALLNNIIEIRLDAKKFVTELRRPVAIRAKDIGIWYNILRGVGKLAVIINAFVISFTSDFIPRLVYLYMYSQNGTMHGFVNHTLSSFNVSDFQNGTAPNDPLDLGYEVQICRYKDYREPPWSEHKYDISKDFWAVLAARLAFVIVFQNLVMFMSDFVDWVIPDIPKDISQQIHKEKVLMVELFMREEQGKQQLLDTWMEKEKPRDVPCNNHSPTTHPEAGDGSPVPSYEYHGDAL
KLF5 inh: KLF5 expression inhibitors, primary screen, DLD-1 cells, luminescence; DLD-1 KLF5 promoter-luciferase reporter; inhibition, % at 5 µM; 0.23% of 290,000 active;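 active = inhibition above a per-plate limit of that plate's mean compound inhibition plus 3 SD, cut at about 60% in these data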;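 also: 0% = DMSO wells and 100% = LY294002 at 200 µM; higher means less KLF5 promoter-driven luciferase light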
Jurkat NFkB inh: inhibitors of induced NF-kB luciferase reporter, primary screen, TCR NF-kB activation inhibitor project, cell-based, luminescence, uHTS; Jurkat, PMA/ionomycin-induced NF-kB luciferase reporter; inhibition, % at 4 µM; 0.53% of 330,000 active; AID 435003, 2010; in the data active = inhibition above about 50%
697 NFkB inh: inhibitors of PMA/ionomycin-induced NF-kB reporter, 697 cells, primary screen, B-cell NF-kB inhibitor project, cell-based, luminescence, uHTS | 697 B-cell NF-kB luciferase reporter, 16 h | inhibition, % at 4 µM | 0.33% of 330,000 active | AID 435022, 2010; in the data active = inhibition above about 35%
aSyn 5UTR inh: MLPCN primary screen, SNCA 5' untranslated region; alpha-synuclein 5'UTR reporter, inhibitor activity; inhibition, % (tested at 7.5 µM); 0.82% of 300,000 active; in the data active = inhibition above about 60%;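 also: H4 neuroglioblastoma cells stably carrying SNCA 5'UTR luciferase fusion; 0% = DMSO wells and 100% = positive control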
TMEM16A inh: TMEM16A chloride channel inhibitors, primary screen, cell-based, HTS; HEK293 TMEM16A/YFP iodide influx fluorescence, ionomycin; normalized B-score (activity score, 25-100; higher = stronger inhibition) at 10 µM; 1.2% of 310,000 active;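 active = ratio plate-corrected score three or more library SD toward inhibition, starting fluorescence score within five deviations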;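 also: score derived from kinetic fluorescence span divided by baseline fluorescence per well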
Jurkat NFkB conf: PMA/ionomycin-induced NF-kB reporter inhibitors, Jurkat retest, confirmation, T-cell NF-kB inhibitor project, cell-based, luminescence, single concentration; shares compounds with Jurkat NFkB inh; 27% of 2,700 active; inhibition, % at 4 µM; Jurkat NF-kB luciferase, 16 h;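 active = inhibition reaching about 45% at 4 µM in either replicate, limit read from the data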;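 also: plate controls were PMA/ionomycin stimulated DMSO wells for no effect and unstimulated DMSO wells for full effect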
* = called active by the depositor; i = inactive; ? = inconclusive; · = no result given. Hits are enriched below; roughly 2.5% of the tested compounds scored in any of these assays.

SMILES | TMEM16A act | KLF5 inh | Jurkat NFkB inh | 697 NFkB inh | aSyn 5UTR inh | TMEM16A inh | Jurkat NFkB conf
Cc1ccc(OCCSCc2nc3ccccc3[nH]2)cc1 | i | 9 | 5 | -9 | 12 | i | ·
N=c1c(C(=O)NCCc2ccccc2)cc2c(=O)n3ccccc3nc2n1CCCN1CCOCC1 | i | 2 | 53* | -15 | -13 | i | 2
Cc1nnc(SCC(=O)Nc2nsc(-c3ccccc3)n2)s1 | i | -31 | 7 | 20 | -38 | i | ·
COC(=O)c1[nH]c2ccc(F)cc2c1NS(=O)(=O)c1ccc(OC)cc1 | i | 53 | 66* | -44 | 100* | i | 47*
CCN(CC)CC1CN(N=Cc2ccc([N+](=O)[O-])o2)C(=O)O1 (stereo unspecified) | i | · | · | · | · | · | ·
COc1ccccc1C(=O)N1CCN(Cc2cccnc2)CC1 | i | 1 | 10 | 12 | 6 | i | ·
COc1ccc(Br)cc1CN(C)C(=O)c1ccccc1SCC(=O)N1CCCC1 | i | · | · | · | · | · | ·
Cc1nc(-c2ccc(NC(=O)c3ccccc3)cc2)cs1 | i | 21 | -195 | -85 | -13 | i | -125
COc1cc(/C=C/C(O)=C/C(=O)/C=C/c2ccc(O)cc2)ccc1O | i | · | 9 | -6 | · | · | ·
CCOc1ccc2nc(N3CCC(C(=O)N4CCN(C5CCCCC5)CC4)CC3)sc2c1 | i | -40 | 42 | -143 | -60 | i | ·
O=C(Nc1cccnc1)c1cc2c(ccc3ccccc32)o1 | i | -220 | -165 | -5 | -104 | i | -115
O=C(Nc1ccc(Cl)cc1)Nc1ccc2c(c1)OCO2 | i | -183 | -151 | -99 | -134 | i | -32
COc1cc(C2C(C#N)=C(N)Oc3cc4c(cc32)OCO4)cc(OC)c1OC (stereo unspecified) | i | 86* | 77* | -140 | 111* | i | 46
O=C(c1ccc(Br)cc1)c1cc([N+](=O)[O-])ccc1N1CCOCC1 | i | 11 | 72* | -43 | 27 | i | 51*
COC(=O)c1c(-c2ccccc2)csc1NC(=O)c1ccco1 | i | -60 | -153 | -219 | -168 | i | -69
Cc1nc2ccc(C(=O)N3c4ccccc4CC3C)cc2s1 (stereo unspecified) | i | -4 | 55* | -75 | 42 | i | 14
Oc1ccc(F)cc1-c1cc(-c2ccc3c(c2)OCCO3)n[nH]1 | i | -149 | -160 | -224 | -151 | i | -129
CC(C)c1ccc(C2C3=C(COC3=O)Nc3cc4c(cc32)OCO4)cc1 (stereo unspecified) | i | 72* | 70* | 11 | 123* | i | 2
N#C/C(=C\c1ccc(O)c([N+](=O)[O-])c1)c1nc2ccccc2s1 | i | -21 | · | · | -66 | · | ·
Cc1c(C(=O)N2CCN(c3ccccc3)CC2)oc2c(F)cccc12 | i | 1 | -14 | -27 | -13 | i | ·
Cn1ncc2c(O/N=C(\N)c3ccc(C(F)(F)F)cc3)ncnc21 | i | -23 | 78* | -62 | -16 | i | 0
CCOC(=O)C1CCCCN1C(=O)CCc1c(C)nc2ncnn2c1C (stereo unspecified) | i | -10 | 2 | 17 | ? | i | ·
CCCOc1ccccc1C1CC(=O)NC2=C1C(=O)CCC2 (stereo unspecified) | i | -6 | 59* | -54 | 32 | i | 25
COC(=O)c1ccc(-c2ccc(Cl)cc2)nc1C | i | -52 | -172 | -181 | -126 | i | -95
COc1ccc(CCn2c(Br)nc3c2c(=O)[nH]c(=O)n3C)cc1 | i | 16 | 57* | -16 | -5 | i | 25
SMILES | TMEM16A act | KLF5 inh | Jurkat NFkB inh | 697 NFkB inh | aSyn 5UTR inh | TMEM16A inh | Jurkat NFkB conf
C/C(=N\NC(=S)NCc1ccccc1)c1ccccc1 | i | -40 | -17 | -30 | -33 | i | ·
O=C(N/N=C/c1cn(-c2ccccc2)nc1-c1cc2ccccc2o1)c1ccncc1 | i | -66 | -155 | -142 | -15 | 25* | -119
CCS(=O)(=O)c1ncc(Cl)c(C(=O)Nc2ccc(C)cc2)n1 | i | 20 | 14 | -63 | -27 | i | ·
CC1CC(C)CN(S(=O)(=O)c2ccc(NC(=O)c3ccc(=O)[nH]c3)cc2)C1 (stereo unspecified) | i | · | 54* | -36 | · | · | 49*
CCOC(=O)C1=C(COC(=O)C(CC)c2ccccc2)NC(=O)NC1C (stereo unspecified) | i | · | -21 | 8 | · | · | ·
CCC[C@H]1NC(=O)[C@H](C)N(C)C(=O)C(C)(C)C(=O)C(C)NC(=O)[C@H](Cc2ccc(OC)cc2)N(C)C(=O)[C@H](C(C)C)N(C)C(=O)CNC(=O)[C@H](CC(C)C)N(C)C(=O)CNC(=O)[C@H]([C@@H](C)CC)OC(=O)[C@H]1C (stereo partly specified) | · | · | 82* | -28 | · | · | 42
CCCOc1ccc(/C=N/Nc2ccccn2)cc1OC | i | -27 | -172 | -120 | -177 | i | -29
CCc1ccccc1N(C)S(=O)(=O)c1ccc(-c2cc(C)no2)s1 | -28* | 52 | 55* | -69 | -2 | i | 28
CC(C)CC1NC(=O)N(CC(=O)Nc2ccc(OCc3ccccc3)cc2)C1=O (stereo unspecified) | i | · | 2 | 11 | · | · | ·
CCOC(=O)c1sc(N)c(C(=O)Nc2ccccc2OC)c1C | i | 12 | 71* | -29 | 30 | i | 18
O=C(c1cc(Br)c(Br)s1)N1CCc2ccccc2C1 | i | · | -4 | 10 | · | · | ·
CCC1CCCCN1C(=O)c1cc(COc2ccc3ncccc3c2)on1 (stereo unspecified) | i | 0 | 58* | -31 | -14 | 25* | 60*
N#C/C(=N\Nc1ccc(Cl)cc1)C(=N)N1CCCCCC1 | i | -115 | -215 | -209 | -133 | i | -92
